According to PMC8159961, “Exploring protein hotspots by optimized fragment pharmacophores” (Nature Communications, 2021):

These molecules were tested against 5-HT1A receptor (human, UniProt P08908) (assay: primary screen, binary call; higher = more effect of the substance). Details: 10 µM; call rule not given here.
Set-up: hit call from the mean of at least two separate experiments
Experimental: GPCR radioligand binding assays were performed in HEK293 cells with stable expression of human 5-HT1A, 5-HT6, and 5-HT7b receptors (prepared with the use of Lipofectamine 2000). Non-specific binding was defined with 10 µM of 5-HT in 5-HT1AR and 5-HT7R binding experiments, whereas 10 µM of mianserin was used in 5-HT6R assays, respectively. Each compound was tested at 10 µM concentration. Results were expressed as means of at least two separate experiments.

Sequence of 5-HT1A receptor (P08908 whole entry, looked up): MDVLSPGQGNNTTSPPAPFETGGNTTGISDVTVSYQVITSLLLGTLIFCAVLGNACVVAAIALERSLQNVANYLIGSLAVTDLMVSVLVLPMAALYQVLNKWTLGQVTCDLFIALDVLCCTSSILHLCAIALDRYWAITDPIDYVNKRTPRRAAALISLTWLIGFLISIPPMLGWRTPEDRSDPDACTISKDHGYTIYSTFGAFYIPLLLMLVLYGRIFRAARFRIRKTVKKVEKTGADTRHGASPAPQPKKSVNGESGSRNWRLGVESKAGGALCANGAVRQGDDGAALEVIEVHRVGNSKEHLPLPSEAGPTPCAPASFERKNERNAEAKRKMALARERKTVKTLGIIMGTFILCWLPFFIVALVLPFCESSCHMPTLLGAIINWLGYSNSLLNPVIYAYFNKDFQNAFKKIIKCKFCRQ

Row | SMILES | 5-HT1
1 | O=C1CCCc2occc21 | 0 (inactive)
2 | c1ccc2oc(C3CCCNC3)nc2c1 (centres unmarked) | 1 (active)
3 | Oc1ccccc1N1CCCCC1 | 0 (inactive)
4 | Cn1c(N)nc2ccccc21 | 0 (inactive)
5 | Cc1ccc(CCNc2ccccc2)cn1 | 0 (inactive)
6 | N#Cc1ccc2ncsc2c1 | 0 (inactive)
7 | CC(=O)c1sc(-c2ccc(O)cc2)nc1C | 0 (inactive)
8 | Cc1cc(-c2ccccc2)n[nH]1 | 0 (inactive)
9 | FC1(F)CNCC(F)(F)O1 | 0 (inactive)
10 | Cc1ccc(C)n1Cc1ccccc1Cl | 0 (inactive)
11 | Cn1c(CO)nc2ccccc21 | 0 (inactive)
